These results are taken from article PMC7819943, “Rice protein-binding microarrays: a tool to detect cis-acting elements near promoter regions in rice”.

The full ranking holds about 35,000 sequences; the median of “fluorescence intensity (a.u.)” is about 10,000, and the highest 2% start at about 52,000. Many of the other results were omitted from the sample, so the highest values are more common in it than they were.

The assay addresses T1, OsWOX13 (Oryza sativa, UniProt Q5QMM3 1-267).
T1 sequence: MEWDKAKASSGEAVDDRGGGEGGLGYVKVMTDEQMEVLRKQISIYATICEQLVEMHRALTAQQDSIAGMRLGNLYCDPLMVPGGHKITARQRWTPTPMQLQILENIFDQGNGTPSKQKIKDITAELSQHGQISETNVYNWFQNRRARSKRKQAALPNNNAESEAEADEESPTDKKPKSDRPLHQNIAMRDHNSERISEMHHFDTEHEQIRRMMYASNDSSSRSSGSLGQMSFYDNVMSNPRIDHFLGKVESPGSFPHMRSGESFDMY
As to the kind of experiment: protein-binding microarray (RPBM); PBS, 2% BSA, 51.3 ng/ul salmon testes DNA, 50 uM zinc acetate, 200 nM TF, 25 C, 1 h; high values mean tight binding. Conditions: protein: recombinant; tags: N-terminal polyhistidine and DsRed monomer fusion (pET32a); label: CyDye5-dUTP incorporated in the synthesized complementary strand; 3' TTTTT single-stranded linker to array surface; dsDNA, one strand shown. In outline: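 Polyhistidine-tagged DsRed fusions of transcription factors, joined at the N-terminus, were expressed in E. coli BL21-CodonPlus and isolated on Ni–NTA. They were incubated at 200 nM for 1 h at 25 °C on a custom Agilent array, double-stranded and BSA-blocked, in PBS with 2% BSA, salmon testes DNA and 50 µM zinc acetate. The binding signal is per-feature fluorescence intensity (arbitrary units) read on an Axon 4000B scanner after washing.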
In the case of “TGTTATTTCAATCTCAGGATTGAGTGCAAGCAATCTGTTTCGGAGTCACCTAGTGCAG”, the binding signal was 4210 fluorescence intensity (a.u.).

With “CTCCACTAATCCTACCAATTAACGAGTCGTACTCAATAATCGGAGTCACCTAGTGCAG”, the binding signal is 7550 fluorescence intensity (a.u.).

As to “CATCCAATCAGTTTAGACAAGGTAAAGTCTCATTTTCACACGGAGTCACCTAGTGCAG”, the binding signal was 17800 fluorescence intensity (a.u.).

Turning to “ATTTGTATAATTGGAACCATGCCATTCCAACACAACAAAACGGAGTCACCTAGTGCAG”, the binding signal was 6320 fluorescence intensity (a.u.).

On to “TGGGAGATTGTATTAAACAGAGGAGAACGATGGCGAAAGGCGGAGTCACCTAGTGCAG”, for which the binding signal is 6630 fluorescence intensity (a.u.).

As for “TATGATTCTTTTCTAAAAGATTGATACGACATATCAATATCGGAGTCACCTAGTGCAG”, the binding signal is 5300 fluorescence intensity (a.u.).

In the case of “TCCGTGATTAGCCATAAGTGCTACAGTAACCCACATGTGCCGGAGTCACCTAGTGCAG”, the binding signal is 35800 fluorescence intensity (a.u.).

For the sequence “ATATAATTATAATTTATTTTATTGTGACTTGATTTATCATCGGAGTCACCTAGTGCAG”, the binding signal is 36400 fluorescence intensity (a.u.).

In the case of “CTCTTGATTGCGGCGCGACTGCGAGCGAGAGAGCTTCACGCGGAGTCACCTAGTGCAG”, the binding signal is 20500 fluorescence intensity (a.u.).

In the case of “GATTAAGATTTTATCCGATTGATGATGCGCCGTAGCAGTGCGGAGTCACCTAGTGCAG”, the binding signal was 8650 fluorescence intensity (a.u.).

As to “CATTGATTGACATTGTTGAGGCAGTACTGTTACAGTTGAGCGGAGTCACCTAGTGCAG”, the binding signal was 59400 fluorescence intensity (a.u.).

As for “AATGTGATTTTCATGTATCCAATTAAAATATTTTAAGAAGCGGAGTCACCTAGTGCAG”, the binding signal is 9180 fluorescence intensity (a.u.).

Turning to “ATTAAAATTATGAAATTTTAATGATTCATTAATCTCAAGACGGAGTCACCTAGTGCAG”, the binding signal was 14100 fluorescence intensity (a.u.).

Consider “ATGGGTGATTAATCCTAGAATAATGTATCTAGACAGAATCCGGAGTCACCTAGTGCAG”, for which the binding signal is 4120 fluorescence intensity (a.u.).

Regarding “ATTAAATCAATAATTAAATATATTTTCATAATAAATTTGTCGGAGTCACCTAGTGCAG”, the binding signal is 23400 fluorescence intensity (a.u.).

Turning to “CGTAATTGCATCTCTATTTTCATCTCTACTTCATTTCTCTCGGAGTCACCTAGTGCAG”, the binding signal was 37900 fluorescence intensity (a.u.).

Take “CAAATTAACTGGAAATTTTGAAGCATCCATGTTCTGTGAGCGGAGTCACCTAGTGCAG”: the binding signal is 46600 fluorescence intensity (a.u.).

For “TAGGATTTGACCATAGTAAATTAATTTGGAGGAATTGTTTCGGAGTCACCTAGTGCAG”, the binding signal is 3990 fluorescence intensity (a.u.).

As to “ATGGAATCAGTAATTAACTAGAAATAAATTAATACTCCTACGGAGTCACCTAGTGCAG”, the binding signal was 9880 fluorescence intensity (a.u.).

On to “CAATGACTGATTACTGTGTTGATAGAATTTCATATACATTCGGAGTCACCTAGTGCAG”, for which the binding signal is 34300 fluorescence intensity (a.u.).

“GAACAATAGATTAATATATAATTAAATAAATATTAGTCAACGGAGTCACCTAGTGCAG”: the binding signal is 25100 fluorescence intensity (a.u.).

Take “TGCTTGCTTGCTTGGTTTGATTGGTGGAGGTGGGAGGAGTCGGAGTCACCTAGTGCAG”: the binding signal is 3920 fluorescence intensity (a.u.).

For the sequence “CTAATTGAATAATCAAAATTTTAATCTTTGGTCGATAATGCGGAGTCACCTAGTGCAG”, the binding signal is 63700 fluorescence intensity (a.u.).

In the case of “CCTGTTAAATTGATCTGCCCTGATTAATTGACCCACCGACCGGAGTCACCTAGTGCAG”, the binding signal was 38100 fluorescence intensity (a.u.).

In the case of “TGGCCTTGATTTGCTTCCTGAATGTGCCTGCTTCCTTACACGGAGTCACCTAGTGCAG”, the binding signal was 18100 fluorescence intensity (a.u.).

“TAGCTAGATTGATAATGTACATATATGAATTTGTATGCGACGGAGTCACCTAGTGCAG”: the binding signal was 55500 fluorescence intensity (a.u.).

For the sequence “GAATAACAGACATATCATATTTGTTGCCTCCTGGTGGCTACGGAGTCACCTAGTGCAG”, the binding signal was 7840 fluorescence intensity (a.u.).

In the case of “CCTAATTACGCCATGATTTGATAATATGATGCTACAATAACGGAGTCACCTAGTGCAG”, the binding signal is 39600 fluorescence intensity (a.u.).

As to “TTATCAATCTACATCGTTATAATTTAGTTCCACCGTAATTCGGAGTCACCTAGTGCAG”, the binding signal is 19800 fluorescence intensity (a.u.).

Consider “AATATTAGATTGGCTATAGATGAATTGTAGCTAGTAGTTGCGGAGTCACCTAGTGCAG”, for which the binding signal is 54100 fluorescence intensity (a.u.).

As to “TTAAATTTATACCCCACTTATATCTCACTTACACATCACTCGGAGTCACCTAGTGCAG”, the binding signal is 7930 fluorescence intensity (a.u.).

Regarding “GAAAATGACCAAATTATGAAAACATCCAGGCAATGGATCTCGGAGTCACCTAGTGCAG”, the binding signal was 3240 fluorescence intensity (a.u.).

For “TGGACATTGACAAAATCACAGATCCAGTAAGTACTAGTATCGGAGTCACCTAGTGCAG”, the binding signal was 3170 fluorescence intensity (a.u.).

Take “TCGCCAATGATTGATCGCCTCATTCCCTCCTCCTCCTCCTCGGAGTCACCTAGTGCAG”: the binding signal is 57300 fluorescence intensity (a.u.).

For the sequence “ACGTTTAATATTTATAATTAATTTTCAAACATCCGATGTGCGGAGTCACCTAGTGCAG”, the binding signal was 19300 fluorescence intensity (a.u.).

For “ATCTGTCACATTAGACATAAATAAAATATTTGCGAAATGTCGGAGTCACCTAGTGCAG”, the binding signal was 3540 fluorescence intensity (a.u.).

For the sequence “ATCTATAATTAGATTGATATGATTATCTTGTGTACAACAACGGAGTCACCTAGTGCAG”, the binding signal is 37800 fluorescence intensity (a.u.).

As for “TTATTAATTCCATAATCAGAACTTTGATGTGATATAACCTCGGAGTCACCTAGTGCAG”, the binding signal is 9130 fluorescence intensity (a.u.).

On to “TATGCAGTTTTACAATAATTTAATTAAAGTACAGTTTTGTCGGAGTCACCTAGTGCAG”, for which the binding signal was 5420 fluorescence intensity (a.u.).

Consider “CCATTACGTGATCACAGATTGATCAAGAAATGCTTGACGACGGAGTCACCTAGTGCAG”, for which the binding signal is 19600 fluorescence intensity (a.u.).

Turning to “TCGCTTAATTAATTTGGATTTGGATGCGGATCCCTCGCCTCGGAGTCACCTAGTGCAG”, the binding signal is 56000 fluorescence intensity (a.u.).

Turning to “TATTGATTAAACATAATGGTCTCACAATATTTTAGTTACCCGGAGTCACCTAGTGCAG”, the binding signal was 27300 fluorescence intensity (a.u.).

With “GAGCATGATTACTTAAATATTAGCTAATTCTTTCTTTAAACGGAGTCACCTAGTGCAG”, the binding signal is 15500 fluorescence intensity (a.u.).
